PubChem BioAssay (Tox21)
“And” between values parts separate entries of the source, which are not always exact repeats. Identical values can stand only once. Records with an inconclusive call do not appear. The source made the active and inactive calls. Unless noted, calls come from the whole dose curve; as a rule, active = well fitted curve in the direction sought with a large enough effect in the repeat runs; inconclusive = weak or mixed curves; inactive = no such curve, though single readings can be large; an effect the other way counts as inactive or inconclusive.

Columns and labels:
[1] = qHTS assay to identify small molecule antagonists of the constitutive androstane receptor (CAR) signaling pathway - cell viability counter screen (AID 1224837); note: nearly all actives have a fitted effect of over 45% in size; note: potency is the fitted concentration of half-maximal effect
Procedure, shortened: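 HepG2-CYP2B6-hCAR cells, 2500/well, 4 hr pre-incubation; compound titration, 15 conc.; CITCO 50 nM final; 23 hr, 37 C/5% CO2; CellTiter-Fluor, fluorescence intensity.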

[2] = target: Nuclear receptor subfamily 1 group I member 3 (Homo sapiens) (UniProt Q14994); test: qHTS assay to identify small molecule antagonists of the constitutive androstane receptor (CAR) signaling pathway (AID 1224838);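 note: HepG2 cells stably expressing hCAR with CYP2B6 luciferase reporter stimulated by CITCO; nearly all actives have a fitted effect of over 40% in size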; note: potency is the fitted concentration of half-maximal effect
Procedure, shortened: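 HepG2-CYP2B6-hCAR cells; 4 h pre-incubation; cpd (15 conc) + CITCO 50 nM final; 24 h, 37 C/5% CO2; ONE-Glo, luminescence.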

[3] = target: Nuclear receptor subfamily 1 group I member 3 (Homo sapiens) (UniProt Q14994); test: qHTS assay to identify small molecule agonists of the constitutive androstane receptor (CAR) signaling pathway (AID 1224839); note: nearly all actives have a fitted effect of over 15% in size; note: potency is the fitted concentration of half-maximal effect;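 for activation: HepG2 cells stably carrying human CAR and a CYP2B6 luciferase reporter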
Procedure, shortened: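 HepG2 cells stably co-transfected with hCAR and a CYP2B6-2.2kb luciferase reporter; compounds at 15 concentrations with 0.75 uM PK11195 present. After 24 hr at 37 C, luciferase read by ONE-Glo luminescence.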

[4] = target: Thyrotropin receptor (Homo sapiens) (UniProt P16473); test: qHTS assay to identify small molecule agonists of the thyroid stimulating hormone receptor (TSHR) signaling pathway (AID 1224843; calls by dose curve; note: nearly all actives have a fitted effect of over 45% in size; note: potency is the fitted concentration of half-maximal effect)
Procedure, shortened: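 TSHR-expressing HEK293 cells (800 per well) were exposed to compounds for 30 min at room temperature. cAMP was then detected by HTRF competition with cAMP-d2 and anti-cAMP cryptate, read after 1 h at room temperature. Fifteen concentrations, triplicate.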

[5] = qHTS assay to identify small molecule agonists of the hypoxia (HIF-1) signaling pathway - cell viability counter screen (AID 1224844; calls by dose curve; note: nearly all actives have a fitted effect of over 50% in size; note: potency is the fitted concentration of half-maximal effect)
Procedure, shortened: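 ME-180 HRE-bla cells, 2,000/well, 0.5% dialyzed FBS; 5 hr settle, 17 hr compound at 37C/5% CO2; CCF4-AM reporter read first, then CellTiter-Glo luminescence after 30 min RT.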

[6] = qHTS assay to identify small molecule agonists of the hypoxia (HIF-1) signaling pathway (AID 1224846; active = well fitted activation curve with a large enough effect in the signal ratio in the repeat runs, not every such curve was filed as active; the % refers to the signal ratio)
Procedure, shortened: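 Cell line: CellSensor HRE-bla ME-180; 2,000 cells/well; 0.5% dialyzed FBS; 5 h preincubation; DMSO compound pin transfer; 17 h, 37C, 5% CO2; CCF4-AM added; bla FRET signal scored for activation.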

[7] = qHTS RealTime-Glo MT Cell Viability Assay in HepG2 cells - 24 hour (AID 1224867); note: nearly all actives have a fitted effect of over 50% in size; note: potency is the fitted concentration of half-maximal effect
Procedure, shortened: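 HepG2 cells (600/well) were dispensed with RealTime-Glo reagents, incubated 5 h at 37 °C, then treated with compounds in DMSO for up to 40 h. Nonlytic NanoLuc luminescence reflecting viable cells was read at each stated time point.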

[8] = qHTS RealTime-Glo MT Cell Viability Assay in HEK293 cells - 32 hour (AID 1224868); note: nearly all actives have a fitted effect of over 50% in size; note: potency is the fitted concentration of half-maximal effect
Procedure, shortened: (§1)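 HEK293 cells seeded with NanoLuc/prosubstrate reagent, rested 5 h at 37 C, then dosed and kept at 37 C up to 40 h. Nonlytic real-time luminescence from viable cells read at 0, 8, 16, 24, 32 and 40 h.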

[9] = A CellTox Green Cytotoxicity Assay to monitor cytotoxicity in HEK293 cells - 0 hour (AID 1224869); note: nearly all actives have a fitted effect of over 50% in size
Procedure, shortened: (§2)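 Nonlytic real-time cytotoxicity: HEK293 + CellTox Green reagent plated, 5 h preincubation, pintool compound addition (23 nL in DMSO), 37 C for 40 h, fluorescence measured at successive time points.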

[10] = qHTS RealTime-Glo MT Cell Viability Assay in HepG2 cells - 40 hour (AID 1224870); note: nearly all actives have a fitted effect of over 50% in size; note: potency is the fitted concentration of half-maximal effect
Procedure, shortened: (§3)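 HepG2 cells mixed with RealTime-Glo MT reagents (NanoLuc plus cell-permeant prosubstrate) were seeded at 600 cells/well, incubated 5 h at 37 C/5% CO2, then pinned with compounds in DMSO; nonlytic luminescence tracked viability during 40 h treatment.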

[11] = qHTS RealTime-Glo MT Cell Viability Assay in HEK293 cells - 16 hour (AID 1224872); note: nearly all actives have a fitted effect of over 50% in size; note: potency is the fitted concentration of half-maximal effect
Procedure, shortened: as §1

[12] = qHTS RealTime-Glo MT Cell Viability Assay in HepG2 cells - 8 hour (AID 1224873); note: nearly all actives have a fitted effect of over 55% in size; note: potency is the fitted concentration of half-maximal effect
Procedure, shortened: as §3

[13] = qHTS assay to identify small molecule antagonists of the estrogen related receptor signaling pathway with the pleiotropic PPARgamma coactivator (PGC) from Tox21 10K library - cell viability counter screen (AID 1224840; active = well fitted cell-killing curve with a large enough effect in the repeat runs, not every such curve was filed as active; note: nearly all actives have a fitted effect of over 40% in size; note: potency is the fitted concentration of half-maximal effect)
Procedure, shortened: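 PGC/ERR cells, 2,000/well; 6 h pre-incubation 37 C/5% CO2; cpd in DMSO via pin tool; 17.5 h 37 C; CellTiter-Fluor, 30 min; fluorescence.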

[14] = qHTS assay to identify small molecule agonists of H2AX (AID 1224845; active = well fitted activation curve with a large enough effect in the signal ratio in the repeat runs, not every such curve was filed as active; the % refers to the signal ratio)
Procedure, shortened: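 Wild-type CHO-K1 cells plated overnight, then exposed 3 hr at 37C to compounds at 15 concentrations (0.76% DMSO). Lysed, then HTRF anti-pH2AX(S139)-cryptate/anti-H2AX-d2 detection after 24 hr at room temperature; emissions 665 and 620 nm.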

[15] = A CellTox Green Cytotoxicity Assay to monitor cytotoxicity in HEK293 cells - 40 hour (AID 1224871); note: nearly all actives have a fitted effect of over 45% in size; note: potency is the fitted concentration of half-maximal effect
Procedure, shortened: as §2

[16] = qHTS assay to identify small molecule agonists of H2AX - cell viability counter screen (AID 1224847; calls by dose curve; note: nearly all actives have a fitted effect of over 30% in size; note: potency is the fitted concentration of half-maximal effect)
Procedure, shortened: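 CHO-K1 cells plated overnight at 37C, then exposed 3 h at 37C to compounds at 15 concentrations (0.76% DMSO final). Viability by CellTiter-Glo luminescence after 30 min at room temperature.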

[17] = qHTS assay to identify small molecule antagonists of the estrogen related receptor signaling pathway with the pleiotropic PPARgamma coactivator (PGC) from Tox21 10K library (AID 1224841; call rule not given here; note: potency is the fitted concentration of half-maximal effect)
Procedure, shortened: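 PGC/ERR cell line, 2,000 cells/well; 6 h pre-incubation 37 C/5% CO2; compounds (DMSO) pinned in; 18 h, 37 C; One-Glo, 30 min RT; luminescence.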

[18] = qHTS assay to identify small molecule agonists of the estrogen related receptor signaling pathway with the pleiotropic PPARgamma coactivator (PGC) from Tox21 10K library (AID 1224842); note: nearly all actives have a fitted effect of over 15% in size
Procedure, shortened: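 PGC/ERR reporter cells (NTP line) were seeded 2,000 per well, rested 6 h at 37 C/5% CO2, then pin-dosed with compounds in DMSO for 18 h at 37 C; luciferase read by One-Glo luminescence after 30 min at room temperature.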

[19] = qHTS assay to identify small molecule antagonists of the estrogen related receptor (ERR) signaling pathway from Tox21 library (AID 1224848); note: nearly all actives have a fitted effect of over 50% in size; note: potency is the fitted concentration of half-maximal effect
Procedure, shortened: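 Cells: ERR line, 2,000/well; 6 h preincubation 37 C/5% CO2. Cpd in DMSO via pin tool; 18 h, 37 C. ONE-Glo, 30 min RT, luminescence.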

[20] = qHTS assay to identify small molecule agonists of the estrogen related receptor (ERR) signaling pathway from Tox21 library (AID 1224849; calls by dose curve; note: nearly all actives have a fitted effect of over 15% in size); settings: ERR reporter cell line, ONE-Glo luciferase, 18 h
Procedure, shortened: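 ERR cells, 6 h pre-incubation 37 C/5% CO2; cpd in DMSO pinned; 18 h 37 C; ONE-Glo added, 30 min RT; luminescence read. Agonist mode, qHTS.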

[21] = at 92.4 µM (top of the series) unless noted
% is set by controls: 0 for no effect and ±100 for the full control effect.

Chain of Thyrotropin receptor (Homo sapiens) (P16473 whole entry, looked up): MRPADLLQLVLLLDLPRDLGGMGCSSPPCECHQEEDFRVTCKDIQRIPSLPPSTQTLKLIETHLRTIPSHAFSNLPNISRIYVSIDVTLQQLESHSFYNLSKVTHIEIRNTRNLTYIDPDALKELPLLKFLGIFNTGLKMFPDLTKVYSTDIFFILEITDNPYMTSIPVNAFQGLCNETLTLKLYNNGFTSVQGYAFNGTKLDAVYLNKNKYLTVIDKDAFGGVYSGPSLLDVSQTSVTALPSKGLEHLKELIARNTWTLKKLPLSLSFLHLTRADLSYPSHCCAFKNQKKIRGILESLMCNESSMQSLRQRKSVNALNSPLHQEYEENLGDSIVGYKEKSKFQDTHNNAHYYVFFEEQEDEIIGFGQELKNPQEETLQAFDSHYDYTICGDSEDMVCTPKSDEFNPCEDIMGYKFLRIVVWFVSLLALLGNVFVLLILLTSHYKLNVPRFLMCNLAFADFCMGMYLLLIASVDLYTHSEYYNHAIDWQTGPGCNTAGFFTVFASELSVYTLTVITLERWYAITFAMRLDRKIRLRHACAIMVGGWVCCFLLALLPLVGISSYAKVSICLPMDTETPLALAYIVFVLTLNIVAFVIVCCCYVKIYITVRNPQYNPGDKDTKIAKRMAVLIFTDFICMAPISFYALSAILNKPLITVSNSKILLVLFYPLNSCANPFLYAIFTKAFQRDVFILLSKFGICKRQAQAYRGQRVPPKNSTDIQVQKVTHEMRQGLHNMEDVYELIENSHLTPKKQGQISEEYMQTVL
Chain of Nuclear receptor subfamily 1 group I member 3 (Homo sapiens) (Q14994 whole entry, looked up): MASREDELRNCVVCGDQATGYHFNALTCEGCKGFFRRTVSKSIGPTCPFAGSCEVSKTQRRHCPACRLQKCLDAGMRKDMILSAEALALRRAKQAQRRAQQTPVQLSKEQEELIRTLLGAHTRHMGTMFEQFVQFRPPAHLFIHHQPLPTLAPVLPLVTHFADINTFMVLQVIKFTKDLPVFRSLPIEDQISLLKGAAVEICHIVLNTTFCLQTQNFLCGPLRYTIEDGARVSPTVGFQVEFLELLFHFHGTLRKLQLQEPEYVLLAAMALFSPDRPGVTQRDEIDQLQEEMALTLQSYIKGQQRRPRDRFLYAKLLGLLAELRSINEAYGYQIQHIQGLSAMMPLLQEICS

O=C[C@H](O)[C@H](O)[C@H](O)CO
inactive: Potency [1] | Potency [2] | Potency [3] | Potency [4] | Potency [5] | outcome [6] | Potency [7] | Potency [8] | Potency [9] | Potency [10] | Potency [11] | Potency [12]

CCCCCCCCCCCC(=O)N(CC)CC
active: Potency [3] 54.5 µM
inactive: Potency [1] | Potency [2] | Potency [13] | Potency [4] | Potency [14] | Potency [7] | Potency [8] | Potency [9] | Potency [10] | Potency [15] | Potency [12]

COc1cccc(O)c1
inactive: Potency [1] | Potency [2] | Potency [3] | Potency [5] | outcome [6] | Potency [16] | Potency [7] | Potency [8] | Potency [9] | Potency [10] | Potency [15] | Potency [11] | Potency [12]

O=C1OC(=O)c2cccc3cccc1c23
inactive: Potency [1] | Potency [2] | Potency [3] | Potency [17] | Potency [18] | Potency [5] | outcome [6] | Potency [19] | activity change, positive = activation [20, 21] -2.65% | Potency [7] | Potency [8] | Potency [9] | Potency [10] | Potency [15] | Potency [11]

CCCC(CC)CCCCCCCN (centres undefined)
active: Potency [5] 50.2 µM | Potency [16] 103 µM | Potency [15] 50.2 µM
inactive: Potency [1] | Potency [2] | Potency [3] | Potency [17] | Potency [18] | Potency [14] | Potency [7] | Potency [9] | Potency [10] | Potency [12]

CCN=C1C=CC(=C(c2ccc(N(CC)CC)cc2)c2ccc(N(CC)CC)cc2)c2ccccc21
active: Potency [1] 6.08 µM | Potency [2] 6.08 µM | Potency [13] 9.63 µM | Potency [5] 21.7 µM | Potency [16] 35.5 µM | Potency [7] 17.3 µM | Potency [8] 6.88 µM | Potency [10] 19.4 µM | Potency [11] 13.7 µM | Potency [12] 19.4 µM
inactive: Potency [3]

CCC(C)(C)c1cc(O)c(C(C)(C)CC)cc1O
inactive: Potency [1] | Potency [2] | Potency [3] | Potency [18] | Potency [4] | activity change, positive = activation [20, 21] -67.5% | Potency [9] | Potency [10]
active: Potency [19] 68.6 µM | Potency [8] 30.9 µM | Potency [11] 21.9 µM

CC(=O)Oc1ccc(C2(c3ccc(OC(C)=O)cc3)Oc3ccccc3NC2=O)cc1
active: Potency [2] 16.8 µM
inactive: Potency [1] | Potency [3] | Potency [13] | Potency [4] | Potency [16] | Potency [7] | Potency [9] | Potency [10] | Potency [15] | Potency [11] | Potency [12]

CC(=O)OC(OC(C)=O)c1ccc([N+](=O)[O-])o1
active: Potency [1] 62.2 µM | Potency [2] 55.4 µM | Potency [4] 27.8 µM | Potency [8] 44.4 µM | Potency [15] 49.8 µM | Potency [11] 44.4 µM
inactive: Potency [3] | Potency [18] | Potency [9]

CC1CCCCC1
inactive: Potency [1] | Potency [2] | Potency [3] | Potency [4] | Potency [5] | Potency [14] | outcome [6] | Potency [16] | Potency [7] | Potency [8] | Potency [9] | Potency [10] | Potency [15] | Potency [11] | Potency [12]

O=C1NCN(c2ccccc2)C12CCN(CCCC(c1ccc(F)cc1)c1ccc(F)cc1)CC2
inactive: Potency [3] | Potency [18] | Potency [4] | activity change, positive = activation [20, 21] -32.9% [at 42.5 µM] | Potency [9]
active: Potency [1] 13.3 µM | Potency [2] 13.3 µM | Potency [5] 10.7 µM | Potency [16] 49.2 µM | Potency [19] 21.1 µM | Potency [7] 6.74 µM | Potency [8] 19 µM | Potency [10] 6.74 µM | Potency [15] 23.9 µM | Potency [11] 19 µM | Potency [12] 10.7 µM

COc1cccc(OC)c1O
inactive: Potency [1] | Potency [2] | Potency [3] | Potency [13] | Potency [4] | outcome [6] | Potency [16] | Potency [7] | Potency [8] | Potency [9] | Potency [10] | Potency [15] | Potency [12]

O=C1c2c(O)ccc([N+](=O)[O-])c2C(=O)c2c([N+](=O)[O-])ccc(O)c21
active: Potency [1] 24.1 µM | Potency [2] 24.1 µM | Potency [17] 9.6 µM | Potency [5] 6.85 µM | Potency [16] 50 µM | Potency [19] 15.2 µM | Potency [7] 38.5 µM | Potency [8] 24.3 µM | Potency [11] 13.7 µM
inactive: Potency [3] | Potency [18] | activity change, positive = activation [20, 21] -80% | Potency [9] | Potency [15]

CSc1ccc2c(c1)N(CCC1CCCCN1C)c1ccccc1S2 (centres undefined)
inactive: Potency [2] | Potency [3] | Potency [4] | activity change, positive = activation ([20]; at 42.5 µM (top of the series)) -67.5% | activity change, positive = activation ([20]; at 92.4 µM (top of the series)) -73.9% | Potency [9]
active: Potency [1] 54.3 µM | Potency [13] 30.5 µM and 29.8 µM | Potency [16] 50.3 µM and 55.2 µM | Potency [19] 27.2 µM | Potency [7] 48.8 µM and 23.9 µM | Potency [15] 30.8 µM | Potency [11] 17.3 µM | Potency [12] 54.7 µM and 23.9 µM

O=C1Nc2ccc(Cl)cc2[C@@](C#CC2CC2)(C(F)(F)F)O1
active: Potency [8] 23.9 µM | Potency [11] 21.3 µM
inactive: Potency [1] | Potency [2] | Potency [3] | Potency [13] | Potency [14] | Potency [9] | Potency [10]
